# Results filed as inconclusive are left out. Activity calls are given as the source filed them. Calls follow the shape of the dose curve; as a rule, active = well fitted inhibition curve with a large enough effect; inconclusive = small, poorly fitted or top-dose-only effect; inactive = flat fitted curve, though single readings scatter.
# Biological target: Calcium and integrin-binding protein 1 (Homo sapiens) (UniProt Q99828)
# Experiment: Primary qHTS for Identification of Calcium Integrin Binding Protein 1 (CIB1) Competitor (AID 1508620); also: top concentration of the series differs between compounds
# Conditions: CIB1-GST / FITC-alphaIIb peptide fluorescence polarization; series mostly up to 114 µM; activity change, negative = inhibition: at the top concentration
# Outline: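 Fluorescence polarization competition: GST-tagged CIB1 (1 uM final) preincubated with compound 15 min at room temperature, then FITC-labelled alphaIIb peptide (100 nM final) added. After 15 min at room temperature, polarization read at Ex 480/Em 540.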
# % is scaled to controls: 0 for no effect and ±100 for the full control effect.
# Calcium and integrin-binding protein 1 (Homo sapiens), sequence (Q99828 whole entry, looked up): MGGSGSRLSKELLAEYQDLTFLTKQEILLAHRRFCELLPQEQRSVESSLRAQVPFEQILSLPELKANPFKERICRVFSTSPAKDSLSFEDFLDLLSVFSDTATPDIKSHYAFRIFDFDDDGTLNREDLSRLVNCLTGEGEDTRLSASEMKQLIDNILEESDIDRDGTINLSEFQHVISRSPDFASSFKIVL
Structure (SMILES),"activity change, negative = inhibition",Potency
N#Cc1ccc(-c2ccc(NC(=O)c3cccs3)cn2)cc1,2.08% (inactive),–
Cc1cc2c(s1)c1cnn(Cc3cccc4cccnc34)c(=O)c1n2C,-1.07% (inactive),–
O=C(NCc1nnc(C(=O)Nc2ccc(C(F)(F)F)cc2Cl)o1)c1ccccc1,2.6% (inactive),–
Cc1ccc(Cn2ncc3c4sc(C)cc4n(C)c3c2=O)c(C)c1,6.58% (inactive),–
O=C(/C=C/c1ccc(F)cc1)Nc1cccc([S+](=O)([O-])Nc2ccccc2F)c1,–,inactive
O=C(O)c1ccc2c(c1)C(=O)N([C@H](Cc1c3ccccc3cc3ccccc13)C(=O)O)C2=O,-2.03% (inactive),–
Cc1cc(NS(=O)(=O)c2ccc(NC(=O)Cc3ccc(C)c(C)c3)cc2)no1,-16.3% (inactive),–
Fc1cccc(Nc2nc(-c3ccncc3)nc3ccccc23)c1,9.62% (inactive),–
CCc1ccccc1C(=O)N1CCc2cc(-c3nc(NC(=O)Cc4ccc5c(c4)OCO5)sc3C)ccc21,0.376% (inactive),–
COc1cc(OC)cc(N2CCN(C(=S)Nc3cc(C)cc(C)n3)CC2)c1,-2.1% (inactive),–
COc1ccc(C2=Nn3c(nnc3-c3ccccc3Cl)SC2)cc1OC1CCCC1,0.59% (inactive),–
N#Cc1nc(Nc2cc(F)cc(F)c2)nc(NC2CCCC2)n1,-0.12% (inactive),–
CC(C)c1ccccc1-c1nc(NCc2ccc(-c3cccnc3)cc2)c2occc2n1,-0.709% (inactive),–
C(=C/c1cccs1)/c1ccncc1,-0.322% (inactive),–
Fc1ccccc1-c1nc(-c2ccccc2)no1,4.21% (inactive),–
Nc1nc(Nc2cc(F)cc(F)c2)nc(NC2CCCC2)n1,-2.01% (inactive),–
O=C(CN(Cc1cccc2ccccc12)C1CC1)Nc1ccc(N2CCOCC2)cc1,5.3% (inactive),–
Cc1noc(-c2sc3c(c2-c2nc4ccccc4s2)CCNC3)n1,-0.415% (inactive),–
Cc1cc(C)nc(NC(=S)N2CCN(c3ccc(C(F)(F)F)cn3)CC2)c1,–,inactive
O=C(Nc1ccc(Cl)c(C(F)(F)F)c1)Nc1nnc(-c2ccncc2)s1,–,inactive

Structure (SMILES),"activity change, negative = inhibition",Potency
CN1CCc2sc(NC(=O)Cc3ccccc3)c(C(=O)Nc3ccc(Cl)cc3)c2C1,2.33% (inactive),–
Oc1cc(Nc2cccnc2)cc2cccnc12,-5.63% (inactive),–
Cc1ccccc1C(=O)N1CCc2cc(-n3cc(NC(=O)Cc4ccccc4)cn3)ccc21,2.64% (inactive),–
Cc1ccc(-c2nnc(N3CCC(C(N)=O)CC3)s2)cc1,4.74% (inactive),–
Cc1cc2c(s1)c1cnn(Cc3c(F)ccc(C)c3F)c(=O)c1n2C,0.24% (inactive),–
COc1cccc(C2c3c(ncn(-c4ccc(NC(C)=O)cc4)c3=N)Oc3ccc4ccccc4c32)c1 (stereo not given),8.37% (inactive),–
CCc1nn2c(=O)cc(-c3ccncc3)nc2s1,-5.44% (inactive),–
COc1ccc(C2c3c(nc(C)[nH]c3=O)Oc3ccc4ccccc4c32)cc1OC (stereo not given),2.05% (inactive),–
COc1cccc(C2c3c(ncn(-c4cccc(Br)c4)c3=N)Oc3ccc4ccccc4c32)c1 (stereo not given),3.79% (inactive),–
CC(=O)Nc1sc2c(c1-c1nc3ccccc3s1)CN(C1COC1)C2,-15.4% (inactive),–
Cc1cc(C)nc(NC(=S)N2CCN(c3nccs3)CC2)c1,–,inactive
O=C(Nc1nnc(-c2ccncc2)s1)Oc1ccc2ccccc2c1,0.0482% (inactive),–
CCOc1ccc(CCNC(=O)c2cc3sccc3n2Cc2cccc(C)c2)cc1OCC,3.52% (inactive),–
N#CN/C(=N\c1nnc(-c2ccncc2)s1)Nc1ccc(F)c(C(F)(F)F)c1,-13.1% (inactive),–
Cn1nnnc1Sc1ncnc2scc(-c3cccc(C#N)c3)c12,-6.72% (inactive),–
N#Cc1nonc1-c1ccccc1,1.62% (inactive),–
O=C(Cn1cc(CNCc2ccccc2)nn1)Nc1cc(C(F)(F)F)ccc1Cl,4.52% (inactive),–
Cc1ccc(OCCn2c(CCNC(=O)c3ccccc3[N+](=O)[O-])nc3ccccc32)cc1,7.44% (inactive),–
O=C1c2ccccc2C(=O)N1c1ccc(O)cc1,-4.23% (inactive),–
O=S(=O)(c1ccc(F)cc1)N1CCN(S(=O)(=O)c2ccc3c(c2)OCCO3)CC1,4.69% (inactive),–

# From PubChem BioAssay (NCATS)
